Screens deposited in PubChem BioAssay by National Center for Advancing Translational Sciences (NCATS).
This excerpt belongs to a sample that is enriched for hits.
Pf Dd2 growth: blocks in vitro growth of P. falciparum Dd2; P. falciparum Dd2 growth, SYBR Green, 72 h; actives 4.3% (n = 120,000); AID 1347417; Potency, µM (highest dose often 28.9 µM), actives largely listed as inhibitors; active means well fitted inhibition curve with a large enough effect; further: nearly all actives have a fitted effect of over 65% in size
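Readout: SYBR Green fluorescence, 485 nm excitation, 535 nm emission, after ~16 h lysis at 37C. Before that, Dd2-infected red cells (2.5% hematocrit) grew 72 h with compound, 29 uM top final concentration.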
Large screens that a line does not name were inactive.

CC1CCc2c(sc(NC(=O)CCCOc3ccccc3)c2C(N)=O)C1 (centres undefined)	none
COc1ccccc1-c1[nH]nc2ncc(-c3ccnn3C)nc12	none
CCOC(=O)c1c(NC(=O)c2cc(Cl)ccc2Cl)sc2c1CCCC2	none
CCN1c2cc(C(=O)Nc3ccc(C)cc3C)ccc2C(=O)N2CCCCCC21 (centres undefined)	none
CN(C)c1cccc(C(=O)N2CCC(n3cc(-c4nc(C5CC5)no4)nn3)C2)c1 (centres undefined)	none
COc1ccccc1-c1ccc(CN2CC3CCC(C2)N3c2ccc(C(F)(F)F)cc2)cc1	none
Cc1ncc2n1C(=O)N(C1CCN(Cc3cccnc3)CC1)C2	none
CCC1c2nccn2CCCN1C(=O)C1CCOCC1 (centres undefined)	none
O=C(CCCn1c(=O)[nH]c2ccccc2c1=O)N1CCN(c2ccccc2)CC1	Pf Dd2 growth 10µM
N#Cc1ccc(S(=O)(=O)N2CCC(Cc3nc(-c4ccncc4)n[nH]3)C2)cc1 (centres undefined)	none
COc1ccccc1NC(=O)N1C[C@@H](F)C[C@H]1C(=O)N1CCc2ccccc2C1	Pf Dd2 growth 8.9µM
Cc1ccc(C(=O)N2C(C(=O)N3CCOCC3)COC23CCN(C(=O)c2ccc(F)cc2)CC3)cc1 (centres undefined)	none
CCCNC(=O)NC[C@H]1O[C@@H]2C[C@@H](CC(=O)NCc3cnn(C)c3)O[C@@H]2[C@@H]1O	none
COc1ccc(CN2C(=O)CO[C@H]3CN(Cc4c[nH]c5ccccc45)C[C@H]32)cc1	Pf Dd2 growth 7.94µM
CC1=NOC2(CCN(C(=O)c3ccc(C)cc3)CC2)C1	none
Cc1ncc(CO)c2c1Oc1nc(-c3ccccc3F)nc(SCC(=O)N3CCCCC3)c1C2	none
CCn1nccc1C(=O)Nc1cccc(-c2nnc3n2CCCC3)c1	Pf Dd2 growth 8.9µM
O=C(c1ccc(OC2CCN(C(=O)c3ccc(F)cc3)CC2)nc1)N1CCOCC1	none
CCc1noc(-c2ccn3c(CNC(=O)CCC4CCCC4)nnc3c2)n1	none
CCc1nnc(N2CCCC3(CCC(=O)N(Cc4ccccc4)C3)C2)s1 (centres undefined)	none
O=C(NCC1(COc2ccc(C(F)(F)F)cn2)C[C@@H](O)[C@@H](O)C1)C1CC1 (some centres undefined)	none
O=C(NCc1ccccc1-n1cncn1)C12CNCC1CNC2 (centres undefined)	none
CC1=NOC(C(=O)N2CCOc3c(O)cc(-c4nc(C)cnc4C)cc3C2)C1 (centres undefined)	none
O=C(NCc1ccccc1)N1Cc2[nH]cnc2C[C@H]1c1nc(-c2ccc3c(c2)OCO3)no1	none
O=C(NCCC1CCN(Cc2ccccc2)CC1)C1CNCCO1 (centres undefined)	none
Cc1nonc1CC(=O)N1CCc2ccc(S(=O)(=O)NCCC(C)O)cc2C1 (centres undefined)	none
CNCCNC(=O)C1CCN(c2nc(-c3ccccc3)nc3c2CCC3)CC1	Pf Dd2 growth 13µM
CCN1C(=O)C2CC3(CCN(Cc4ccc(C)s4)CC3)CN2C1=O (centres undefined)	none
Cc1nnc(NC(=O)NC2CCN(Cc3ccccc3)CC2)s1	none
CCc1ccccc1Nc1nn2c(=O)c3ccc(C(=O)NCc4ccccc4Cl)cc3nc2s1	Pf Dd2 growth 11µM
Cn1cnc(S(=O)(=O)N2CCC(c3nc(C4CC4)no3)C2)c1 (centres undefined)	none
O=C(CSc1nc2cc(C(=O)NC3CCCC3)ccc2c(=O)n1CC1CCCO1)c1ccc(F)cc1 (centres undefined)	none
CN(CCCN1CCOCC1)Cc1nc(-c2cccs2)no1	none
Cc1cccc(/C=C/c2onc(C)c2S(=O)(=O)N2CCC(C(=O)N3CCC(C)CC3)CC2)c1	none
COc1ccc(NC(=O)Cn2nc3n(c2=O)CCCCC3)cc1OC	none
COc1cc2nc(NCc3ccccc3)n3nc(-c4ccccc4)nc3c2cc1OC	Pf Dd2 growth 0.32µM
COc1ccc(CN2CC3(COCC2=O)CN(c2ccc(C(F)(F)F)cn2)C3)cc1F	none
COc1ccc2[nH]c3c(c2c1)CCN(C(=O)c1cccc(Cl)c1)C3c1ccc(F)cc1 (centres undefined)	none
O=C(COc1ccccc1)Nc1ccc2nc(SCC(=O)N3CCOCC3)sc2c1	none
O=C1NC2(CCN(CC3CC3)CC2)COc2ccccc21	none
CCOc1ccc(CN(C)C2CCOc3ccccc32)cc1 (centres undefined)	none
COc1ccccc1-c1cc(C(=O)N2CCN(c3ncccn3)CC2)nc2c1cnn2C	none
Cc1cccc(Cl)c1NC(=O)Cn1cccc1-c1nc(-c2ccc(F)cc2)no1	none
CN1CCN(C(CNC(=O)C(=O)Nc2cccc(Cl)c2)c2ccc3c(c2)OCO3)CC1 (centres undefined)	Pf Dd2 growth 7.1µM
Cc1cn2nc(C(=O)NCCc3ccccc3)cc2c(N2CCCC2)n1	none
COc1ccc(NC(=O)c2c(NC(=O)COc3ccccc3)sc3c2CCC(C)C3)cc1 (centres undefined)	none
Cc1ccc(-c2nnc(C3CN(C(=O)c4ccc(C)nc4)CC34CCOCC4)o2)cc1 (centres undefined)	none
CC(C)C1CN(C(=O)CNC(=O)N(C)C)CCCN1Cc1ccc(F)cc1 (centres undefined)	none
COc1cccc(CN2C(=O)OC3(CCN(Cc4c[nH]c5ccccc45)CC3)C2(C)c2cccnc2)c1 (centres undefined)	Pf Dd2 growth 0.79µM
O=C1CCCCC(C(=O)O)N1 (centres undefined)	none
